In PubChem BioAssay (Tox21):
Values without a mark were called inactive. Records with an inconclusive call do not appear. A call without a number means that no potency is given here. Activity calls are given as the source filed them. Unless noted, the call rests on the fitted dose curve.

Key:
[1] = Nuclear factor erythroid 2-related factor 2/antioxidant responsive element (Nrf2/ARE) small molecule agonists: qHTS cell viability counter screen in human keratinocytes (AID 1919968; active means well fitted curve in the direction sought with a large enough effect in the repeat runs; an effect the other way counts as inactive or inconclusive; further: nearly all actives have a fitted effect of over 55% in size)
Summary of the method: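 HaCaT ARE reporter line, 1,500 cells/well; 5 h settle, 37 C/5% CO2; cpd in DMSO pinned; 23 h exposure; CellTiter-Fluor, 1 h; fluorescence.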

[2] = Nuclear factor erythroid 2-related factor 2/antioxidant responsive element (Nrf2/ARE) small molecule agonists: luciferase reporter gene qHTS assay in human keratinocytes (AID 1919969); further: nearly all actives have a fitted effect of over 35% in size
[3] = target: Gonadotropin-releasing hormone receptor (Homo sapiens) (UniProt P30968); experiment: Human gonadotropin-releasing hormone receptor (GnRHR) small molecule agonists, calcium flux assay in GnRHR-HEK293 cells (AID 1920063); further: nearly all actives have a fitted effect of over 35% in size
Summary of the method: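 GnRHR-HEK293, 1500 cells/well, 18 h 37 C/5% CO2; Ca dye 1 h 37 C; cpd pinned (DMSO), agonist mode; kinetic FL 480/540, 3 min, 1 s reads; 15 conc, n=3.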

[4] = target: KiSS-1 receptor (Homo sapiens) (UniProt Q969F8); experiment: Human kisspeptin (KISS1R) small molecule agonists, calcium flux assay in KISS1R-HEK293 cells (AID 1920064; active means well fitted curve in the direction sought with a large enough effect in the repeat runs; an effect the other way counts as inactive or inconclusive)
Summary of the method: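 Stable human KISS1R HEK293 line; 18 h plating, 37 C/5% CO2; calcium dye 1 h 37 C; compound pin transfer; kinetic fluorescence Ex/Em 480/540, 3 min.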

[5] = G protein-coupled receptor (GPCR) small molecule agonists, calcium flux assay: HEK293 wild type cell line counter screen (AID 1920065)
Summary of the method: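 Kinetic fluorescence at Ex/Em 480/540, recorded every second over 3 min, served as the read-out after compound addition. Each compound was tested at 15 concentrations in triplicate on cells pre-loaded with calcium dye for 1 h.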

[6] = p53 small molecule agonists, cell-based qHTS assay with human liver microsomes (AID 1963577);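 further: p53 response element beta-lactamase reporter cells with liver microsomes plus NADPH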
Summary of the method: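 16 h, 37 C exposure of p53RE-bla cells to compounds with human liver microsomes and NADPH (0.5 mg/mL final each); detection via LiveBLAzer mixture, 2 h dark at room temperature.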

[7] = p53 small molecule agonists, cell-based qHTS assay with rat liver microsomes (AID 1963578)
Summary of the method: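 With rat liver microsomes and NADPH present (0.5 mg/mL final each), p53RE-bla cells are treated with compound for 16 h at 37 C. LiveBLAzer detection mixture is then applied for 2 h at room temperature in the dark.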

[8] = p53 small molecule agonists, cell-based qHTS assay with human liver microsomes: qHTS cell viability counter screen (AID 1963579); further: nearly all actives have a fitted effect of over 45% in size
Summary of the method: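 In this multiplexed counter screen, the reporter plates were subsequently treated with CellTiter-Glo so that cell viability, reflected by luminescence, could be recorded for p53RE-bla cells dosed 16 h with compounds under microsomal activation (HLM and NADPH).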

[9] = p53 small molecule agonists, cell-based qHTS assay with rat liver microsomes: qHTS cell viability counter screen (AID 1963580); further: nearly all actives have a fitted effect of over 45% in size
Summary of the method: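 Intracellular ATP, by CellTiter-Glo luminescence, defines viability. HCT-116 p53RE-bla cells, 4,000 per well, were compound-treated in the presence of rat liver microsomes and NADPH for 16 h at 37 C.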

[10] = p53 small molecule agonists, cell-based qHTS assay: qHTS cell viability counter screen (AID 1963581); further: nearly all actives have a fitted effect of over 45% in size; further: potency means the concentration at half of the fitted maximal effect
Summary of the method: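 HCT-116 p53RE-bla cells, 4,000/well, plated 5 h before compound pin transfer; 16 h at 37 C; bla substrate 2 h RT; then CellTiter-Glo, 30 min RT, luminescence.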

[11] = p53 small molecule agonists, cell-based qHTS assay (AID 1963582; active means well fitted activation curve with a large enough effect in the signal ratio in the repeat runs, not every such curve was filed as active; the % refers to the signal ratio)
Summary of the method: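 Reporter line: p53RE-bla. Pre-incubation 5 h, 37 C, 5% CO2; compound (DMSO, pin tool) 16 h, 37 C; B/G FRET substrate 2 h RT; fluorescence intensity read.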

[12] = target: 5-hydroxytryptamine receptor 2A (Homo sapiens) (UniProt P28223); experiment: 5-hydroxytryptamine receptor 2A (HTR2A) small molecule antagonists, cell-based qHTS assay (AID 1963586); further: nearly all actives have a fitted effect of over 45% in size
Summary of the method: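 Antagonist-mode intracellular calcium assay: DOI (4 nM) added after 5 min compound pre-incubation at room temperature to dye-loaded HTR2A-CHO cells. Fluorescence followed for 3 min, sampled every second.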

[13] = target: 5-hydroxytryptamine receptor 2A (Homo sapiens) (UniProt P28223); experiment: 5-hydroxytryptamine receptor 2A (HTR2A) small molecule agonists, cell-based qHTS assay (AID 1963587); further: nearly all actives have a fitted effect of over 30% in size
Summary of the method: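 Kinetic calcium-flux fluorescence (2 min, 1 sec intervals) after compound addition in agonist mode. HTR2A-CHO cells were cultured 18 h, then dye-loaded 1 h at 37 C.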

[14] = target: Muscarinic acetylcholine receptor M1 (Homo sapiens) (UniProt P11229); experiment: Cholinergic receptor muscarinic 1 (CHRM1) small molecule antagonists, cell-based qHTS assay (AID 1963588); further: nearly all actives have a fitted effect of over 40% in size
Summary of the method: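 CHRM1-CHO calcium-flux assay, antagonist mode. Cells were seeded 18 h, dye-loaded 1 h at 37 C and given compound for 5 min at RT, then acetylcholine was added at 50nM. FDSS fluorescence was read 3 min; 15 concentrations, three runs.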

[15] = target: Muscarinic acetylcholine receptor M1 (Homo sapiens) (UniProt P11229); experiment: Cholinergic receptor muscarinic 1 (CHRM1) small molecule agonists, cell-based qHTS assay (AID 1963589); further: nearly all actives have a fitted effect of over 35% in size
Summary of the method: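 Human M1 in stable CHO line; 18 h plating, 1 h dye load 37 C; cpd added (agonist mode); Ca2+ fluorescence kinetic read, 1 s intervals; 15 conc, 3 runs.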

[16] = cAMP Responsive Elements (CRE) small molecule agonists, cell-based qHTS assay (AID 1963590)
Summary of the method: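 HEK 293T CRE-bla, 2,000 cells/well, 18 h preincubation 37 C/5% CO2; cpds (DMSO) pinned, 3 h; LiveBLAzer B/G FRET substrate, 2 h RT.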

[17] = cAMP Responsive Elements (CRE) small molecule antagonists, cell-based qHTS assay (AID 1963591; active means well fitted inhibition curve with a large enough effect in the signal ratio in the repeat runs, not every such curve was filed as active; the % refers to the signal ratio)
Summary of the method: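 Beta-lactamase reporter read by FRET substrate (LiveBLAzer B/G) after 2 h at room temperature. CRE-bla HEK293T cells had received compound plus 0.25 uM (final) NKH477 for 3 h at 37 °C.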

[18] = target: Beta-2 adrenergic receptor (Homo sapiens) (UniProt P07550); experiment: Adrenergic beta2 receptor (ADRB2) small molecule antagonists, cell-based qHTS assay (AID 1963592); further: series mostly up to about 92 µM; nearly all actives have a fitted effect of over 50% in size
Summary of the method: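 Cells (CHO, stable ADRB2 overexpression) incubated 18-20hr at 37C; compounds added from DMSO; agonist mix (1nM isoproterenol, 100uM IBMX, 25uM Ro-20-1724) added; 0.5hr RT; d2-cAMP and anti-cAMP-cryptate added; 1hr RT; 665/615 nm read.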

[19] = target: Beta-2 adrenergic receptor (Homo sapiens) (UniProt P07550); experiment: Adrenergic beta2 receptor (ADRB2) small molecule agonists, cell-based qHTS assay (AID 1963593);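 further: CHO cells stably overexpressing human ADRB2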
Summary of the method: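 CHO cells stably over-expressing ADRB2 were plated overnight at 37C, then dosed with compounds plus a stimulation mix containing 100uM IBMX and 25uM Ro-20-1724 for 0.5hr at room temperature. cAMP was measured by HTRF competition, 1hr.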

[20] = target: D(2) dopamine receptor (Homo sapiens) (UniProt P14416); experiment: Dopamine D2 receptor (DRD2) small molecule agonists, cell-based qHTS assay (AID 1963594); further: nearly all actives have a fitted effect of over 35% in size; further: potency means the concentration at half of the fitted maximal effect
Summary of the method: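 cAMP accumulation in DRD2-HEK293 cells measured by HTRF after 1 h detection; compounds added 10 min before NKH477 (200nM […]) forskolin-analogue stimulation, 30 min at room temperature, with Ro20-1724 present at 0.1 mM final.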

Chain of 5-hydroxytryptamine receptor 2A (Homo sapiens) (P28223 whole entry, looked up): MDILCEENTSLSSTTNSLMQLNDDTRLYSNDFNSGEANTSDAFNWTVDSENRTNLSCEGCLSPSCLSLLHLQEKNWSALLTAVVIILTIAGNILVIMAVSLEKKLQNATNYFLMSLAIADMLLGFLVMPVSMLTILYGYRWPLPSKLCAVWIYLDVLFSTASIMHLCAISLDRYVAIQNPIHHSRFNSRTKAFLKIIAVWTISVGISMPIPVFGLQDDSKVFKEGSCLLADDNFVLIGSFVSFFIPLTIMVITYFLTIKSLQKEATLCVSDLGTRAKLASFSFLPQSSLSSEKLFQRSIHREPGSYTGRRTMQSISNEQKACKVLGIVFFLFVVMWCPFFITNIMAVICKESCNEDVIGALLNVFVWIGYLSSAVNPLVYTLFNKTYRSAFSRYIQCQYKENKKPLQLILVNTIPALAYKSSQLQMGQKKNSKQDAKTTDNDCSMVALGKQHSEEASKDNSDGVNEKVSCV
Chain of D(2) dopamine receptor (Homo sapiens) (P14416 whole entry, looked up): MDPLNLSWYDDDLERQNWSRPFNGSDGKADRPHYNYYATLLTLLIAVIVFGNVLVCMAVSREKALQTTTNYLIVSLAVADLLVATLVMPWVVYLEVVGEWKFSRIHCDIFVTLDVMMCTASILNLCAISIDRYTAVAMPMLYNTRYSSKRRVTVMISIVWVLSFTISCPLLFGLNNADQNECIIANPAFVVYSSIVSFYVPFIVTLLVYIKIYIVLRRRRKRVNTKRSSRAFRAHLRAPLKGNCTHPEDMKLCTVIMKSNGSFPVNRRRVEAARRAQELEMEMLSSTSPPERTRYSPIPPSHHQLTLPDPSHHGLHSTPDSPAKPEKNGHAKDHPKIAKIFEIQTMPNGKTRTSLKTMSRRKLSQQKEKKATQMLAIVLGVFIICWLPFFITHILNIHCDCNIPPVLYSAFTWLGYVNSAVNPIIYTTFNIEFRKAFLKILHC
Chain of Beta-2 adrenergic receptor (Homo sapiens) (P07550 whole entry, looked up): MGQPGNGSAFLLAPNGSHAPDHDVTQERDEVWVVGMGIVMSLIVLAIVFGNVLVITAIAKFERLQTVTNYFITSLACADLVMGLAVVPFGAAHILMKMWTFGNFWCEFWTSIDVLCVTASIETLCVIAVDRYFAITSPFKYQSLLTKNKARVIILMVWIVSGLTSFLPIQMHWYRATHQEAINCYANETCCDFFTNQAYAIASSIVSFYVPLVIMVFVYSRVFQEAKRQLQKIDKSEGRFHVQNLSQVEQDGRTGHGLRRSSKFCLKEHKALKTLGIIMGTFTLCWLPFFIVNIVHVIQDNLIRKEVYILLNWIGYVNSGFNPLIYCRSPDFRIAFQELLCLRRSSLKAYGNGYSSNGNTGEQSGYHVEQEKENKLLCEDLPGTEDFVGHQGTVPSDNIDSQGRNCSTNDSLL
Chain of Muscarinic acetylcholine receptor M1 (Homo sapiens) (P11229 whole entry, looked up): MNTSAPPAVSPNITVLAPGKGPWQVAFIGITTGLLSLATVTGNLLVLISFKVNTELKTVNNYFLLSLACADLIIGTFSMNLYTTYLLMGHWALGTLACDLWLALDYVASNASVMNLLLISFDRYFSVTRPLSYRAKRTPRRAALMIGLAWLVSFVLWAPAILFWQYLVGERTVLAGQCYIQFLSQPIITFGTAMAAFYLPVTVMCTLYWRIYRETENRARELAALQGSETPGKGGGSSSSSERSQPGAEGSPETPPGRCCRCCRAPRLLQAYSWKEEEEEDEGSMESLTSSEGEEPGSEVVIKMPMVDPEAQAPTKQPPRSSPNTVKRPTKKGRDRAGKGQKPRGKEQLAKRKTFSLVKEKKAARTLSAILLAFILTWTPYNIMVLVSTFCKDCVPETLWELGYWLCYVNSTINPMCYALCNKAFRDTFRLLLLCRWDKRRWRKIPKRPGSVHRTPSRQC
Chain of Gonadotropin-releasing hormone receptor (Homo sapiens) (P30968 whole entry, looked up): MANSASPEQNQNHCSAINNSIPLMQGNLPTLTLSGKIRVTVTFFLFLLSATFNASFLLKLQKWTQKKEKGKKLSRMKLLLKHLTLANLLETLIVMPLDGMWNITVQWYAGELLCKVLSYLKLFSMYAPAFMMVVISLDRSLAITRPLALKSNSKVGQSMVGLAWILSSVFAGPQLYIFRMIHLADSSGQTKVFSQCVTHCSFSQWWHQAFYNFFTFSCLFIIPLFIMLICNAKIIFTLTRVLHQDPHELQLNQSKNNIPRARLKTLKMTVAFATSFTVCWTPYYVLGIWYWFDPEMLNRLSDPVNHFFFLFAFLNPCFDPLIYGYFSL
Chain of KiSS-1 receptor (Homo sapiens) (Q969F8 whole entry, looked up): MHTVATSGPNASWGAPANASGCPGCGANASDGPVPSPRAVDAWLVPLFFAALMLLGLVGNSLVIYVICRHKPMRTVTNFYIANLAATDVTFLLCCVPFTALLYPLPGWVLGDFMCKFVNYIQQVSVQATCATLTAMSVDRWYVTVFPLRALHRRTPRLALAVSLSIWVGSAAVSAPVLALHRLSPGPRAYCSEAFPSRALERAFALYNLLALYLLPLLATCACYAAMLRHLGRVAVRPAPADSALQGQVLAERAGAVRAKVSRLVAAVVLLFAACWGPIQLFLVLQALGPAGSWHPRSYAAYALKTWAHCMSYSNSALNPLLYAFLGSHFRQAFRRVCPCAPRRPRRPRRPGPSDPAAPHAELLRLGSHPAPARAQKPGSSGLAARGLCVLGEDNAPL

SMILES	Potency [1]	Potency [2]	Potency [3]	Potency [4]	Potency [5]	Potency [6]	Potency [7]	Potency [8]	Potency [9]	Potency [10]	Potency [11]	Potency [12]	Potency [13]	Potency [14]	Potency [15]	Potency [16]	Potency [17]	Potency [18]	Potency [19]	Potency [20]
CCc1c(Br)c(Br)c(Br)c(Br)c1Br	inactive	inactive	inactive	inactive	inactive	inactive	inactive	inactive	inactive	inactive	inactive	inactive	inactive	inactive	inactive	inactive	inactive	inactive	inactive	inactive
C=CC(=O)OCCCCCC	inactive	inactive	inactive	inactive	inactive	inactive	inactive	inactive	inactive	0.363 µM (active)	inactive	inactive	inactive	inactive	inactive	inactive	inactive	inactive	inactive	inactive
CC1=CC(=O)[C@H]2C[C@@H]1C2(C)C	inactive	inactive	inactive	inactive	inactive	inactive	inactive	inactive	inactive	inactive	inactive	inactive	inactive	inactive	inactive	inactive	inactive	inactive	inactive	inactive
OCC1CCC(CO)CC1 (stereo not given)	inactive	inactive	inactive	inactive	inactive	inactive	inactive	inactive	inactive	inactive	inactive	inactive	inactive	inactive	inactive	inactive	inactive	inactive	inactive	inactive
CCCC/C=C\CCCCCCCCCC=O	inactive	inactive	inactive	inactive	inactive	inactive	inactive	inactive	inactive	inactive	inactive	inactive	inactive	inactive	inactive	inactive	inactive	inactive	inactive	inactive
CCCCCCOC(=O)C(C)CC (stereo not given)	inactive	inactive	inactive	inactive	inactive	inactive	inactive	inactive	inactive	inactive	inactive	inactive	inactive	inactive	inactive	inactive	inactive	inactive	inactive	inactive
CO[Si](OC)(OC)c1ccccc1	inactive	inactive	inactive	inactive	inactive	inactive	inactive	inactive	inactive	inactive	inactive	inactive	inactive	inactive	inactive	inactive	inactive	inactive	inactive	inactive
Cc1onc(-c2ccccc2)c1C(=O)Cl	inactive	inactive	inactive	inactive	inactive	inactive	inactive	inactive	inactive	inactive	inactive	inactive	inactive	inactive	inactive	inactive	inactive	inactive	inactive	inactive
O=c1[nH]c(=O)c2ccccc2o1	inactive	inactive	inactive	inactive	inactive	inactive	inactive	inactive	inactive	inactive	inactive	inactive	inactive	inactive	inactive	inactive	inactive	inactive	inactive	inactive
CCCCCCCCC(=O)OCC	inactive	inactive	inactive	inactive	inactive	inactive	inactive	inactive	inactive	inactive	inactive	inactive	inactive	inactive	inactive	inactive	inactive	inactive	inactive	inactive
CCOC(C)(C)C	inactive	inactive	inactive	inactive	inactive	inactive	inactive	inactive	inactive	inactive	inactive	inactive	inactive	inactive	inactive	inactive	inactive	inactive	inactive	inactive
CCCCOC(=O)C(C)OC(=O)CCC (stereo not given)	inactive	inactive	inactive	inactive	inactive	inactive	inactive	inactive	inactive	inactive	inactive	inactive	inactive	inactive	inactive	inactive	inactive	inactive	inactive	inactive
CCCCCCCCCCCCI	inactive	inactive	inactive	inactive	inactive	inactive	inactive	inactive	inactive	inactive	inactive	inactive	inactive	inactive	inactive	inactive	inactive	inactive	inactive	54.7 µM (active)
